Results as given in the supplement of paper PMC11732987, “Enantioselective OTUD7B fragment discovery through chemoproteomics screening and high-throughput optimisation” (Communications Chemistry, 2025).

What was measured:
Assay in all cases: log2 ratio of Biotin-Ahx-Ub-VS probe labelling (fragment/DMSO); higher = less target engagement (more negative = stronger competition), active = hit call of the paper (q ≤ 0.05, log2 ratio ≤ -1)
Settings in all cases: compound concentration: 200 uM; treatment time: 3 h
USP19 = molecular target: T1, USP19 (UniProt O94966)
T1 sequence (whole entry): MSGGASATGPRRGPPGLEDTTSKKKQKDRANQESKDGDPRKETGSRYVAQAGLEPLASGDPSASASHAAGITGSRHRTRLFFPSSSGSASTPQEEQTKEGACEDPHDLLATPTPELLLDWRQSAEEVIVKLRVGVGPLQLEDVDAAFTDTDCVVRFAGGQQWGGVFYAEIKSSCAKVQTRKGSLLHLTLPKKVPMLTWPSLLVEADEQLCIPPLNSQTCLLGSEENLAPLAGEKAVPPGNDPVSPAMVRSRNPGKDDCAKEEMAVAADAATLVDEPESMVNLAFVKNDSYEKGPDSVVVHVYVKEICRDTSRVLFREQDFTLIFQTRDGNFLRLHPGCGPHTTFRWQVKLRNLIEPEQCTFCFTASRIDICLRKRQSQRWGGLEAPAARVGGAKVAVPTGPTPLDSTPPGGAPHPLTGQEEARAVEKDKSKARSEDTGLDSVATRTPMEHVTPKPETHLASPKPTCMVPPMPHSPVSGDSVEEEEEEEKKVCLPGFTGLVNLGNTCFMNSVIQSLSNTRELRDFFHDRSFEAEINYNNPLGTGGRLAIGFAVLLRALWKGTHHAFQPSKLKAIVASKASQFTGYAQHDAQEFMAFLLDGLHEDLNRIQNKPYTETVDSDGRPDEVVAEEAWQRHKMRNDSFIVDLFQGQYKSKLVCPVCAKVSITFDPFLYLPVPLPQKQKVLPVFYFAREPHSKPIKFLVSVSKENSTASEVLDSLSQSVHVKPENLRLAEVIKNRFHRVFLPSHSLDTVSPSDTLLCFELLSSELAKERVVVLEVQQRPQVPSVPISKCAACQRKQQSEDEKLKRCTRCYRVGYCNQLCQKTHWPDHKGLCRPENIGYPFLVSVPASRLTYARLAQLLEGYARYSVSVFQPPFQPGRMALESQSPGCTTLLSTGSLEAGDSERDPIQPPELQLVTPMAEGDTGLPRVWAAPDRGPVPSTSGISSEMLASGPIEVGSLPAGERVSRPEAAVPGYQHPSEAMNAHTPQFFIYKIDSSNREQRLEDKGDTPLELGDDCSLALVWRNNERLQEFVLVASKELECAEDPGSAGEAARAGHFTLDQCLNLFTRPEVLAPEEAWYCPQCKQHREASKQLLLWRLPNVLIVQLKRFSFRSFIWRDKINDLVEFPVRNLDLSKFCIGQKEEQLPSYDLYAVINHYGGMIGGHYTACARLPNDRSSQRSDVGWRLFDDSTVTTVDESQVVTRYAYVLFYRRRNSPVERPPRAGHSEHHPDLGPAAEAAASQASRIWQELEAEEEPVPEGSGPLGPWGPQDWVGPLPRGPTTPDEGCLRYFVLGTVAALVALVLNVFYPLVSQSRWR
Method in brief: (§1)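 Labelling with Biotin-Ahx-Ub-VS (0.5 µM final, 1 h) followed a 3 h triplicate treatment of HEK293T lysate (495 µg per sample, Tris/CHAPS/IGEPAL buffer with protease inhibitors) with fragment at 200 µM or vehicle. Labelled DUBs were NeutrAvidin-enriched, digested with LysC and trypsin, and run by diaPASEF LC-MS/MS. The values, average log2 fragment/vehicle ratios by unpaired t-test, come from global-median-normalised Spectronaut label-free quantities. Proteins with ≥2 unique peptides were used.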

USP24 = USP24 (UniProt Q9UPU5)
USP24, sequence (Q9UPU5 whole entry): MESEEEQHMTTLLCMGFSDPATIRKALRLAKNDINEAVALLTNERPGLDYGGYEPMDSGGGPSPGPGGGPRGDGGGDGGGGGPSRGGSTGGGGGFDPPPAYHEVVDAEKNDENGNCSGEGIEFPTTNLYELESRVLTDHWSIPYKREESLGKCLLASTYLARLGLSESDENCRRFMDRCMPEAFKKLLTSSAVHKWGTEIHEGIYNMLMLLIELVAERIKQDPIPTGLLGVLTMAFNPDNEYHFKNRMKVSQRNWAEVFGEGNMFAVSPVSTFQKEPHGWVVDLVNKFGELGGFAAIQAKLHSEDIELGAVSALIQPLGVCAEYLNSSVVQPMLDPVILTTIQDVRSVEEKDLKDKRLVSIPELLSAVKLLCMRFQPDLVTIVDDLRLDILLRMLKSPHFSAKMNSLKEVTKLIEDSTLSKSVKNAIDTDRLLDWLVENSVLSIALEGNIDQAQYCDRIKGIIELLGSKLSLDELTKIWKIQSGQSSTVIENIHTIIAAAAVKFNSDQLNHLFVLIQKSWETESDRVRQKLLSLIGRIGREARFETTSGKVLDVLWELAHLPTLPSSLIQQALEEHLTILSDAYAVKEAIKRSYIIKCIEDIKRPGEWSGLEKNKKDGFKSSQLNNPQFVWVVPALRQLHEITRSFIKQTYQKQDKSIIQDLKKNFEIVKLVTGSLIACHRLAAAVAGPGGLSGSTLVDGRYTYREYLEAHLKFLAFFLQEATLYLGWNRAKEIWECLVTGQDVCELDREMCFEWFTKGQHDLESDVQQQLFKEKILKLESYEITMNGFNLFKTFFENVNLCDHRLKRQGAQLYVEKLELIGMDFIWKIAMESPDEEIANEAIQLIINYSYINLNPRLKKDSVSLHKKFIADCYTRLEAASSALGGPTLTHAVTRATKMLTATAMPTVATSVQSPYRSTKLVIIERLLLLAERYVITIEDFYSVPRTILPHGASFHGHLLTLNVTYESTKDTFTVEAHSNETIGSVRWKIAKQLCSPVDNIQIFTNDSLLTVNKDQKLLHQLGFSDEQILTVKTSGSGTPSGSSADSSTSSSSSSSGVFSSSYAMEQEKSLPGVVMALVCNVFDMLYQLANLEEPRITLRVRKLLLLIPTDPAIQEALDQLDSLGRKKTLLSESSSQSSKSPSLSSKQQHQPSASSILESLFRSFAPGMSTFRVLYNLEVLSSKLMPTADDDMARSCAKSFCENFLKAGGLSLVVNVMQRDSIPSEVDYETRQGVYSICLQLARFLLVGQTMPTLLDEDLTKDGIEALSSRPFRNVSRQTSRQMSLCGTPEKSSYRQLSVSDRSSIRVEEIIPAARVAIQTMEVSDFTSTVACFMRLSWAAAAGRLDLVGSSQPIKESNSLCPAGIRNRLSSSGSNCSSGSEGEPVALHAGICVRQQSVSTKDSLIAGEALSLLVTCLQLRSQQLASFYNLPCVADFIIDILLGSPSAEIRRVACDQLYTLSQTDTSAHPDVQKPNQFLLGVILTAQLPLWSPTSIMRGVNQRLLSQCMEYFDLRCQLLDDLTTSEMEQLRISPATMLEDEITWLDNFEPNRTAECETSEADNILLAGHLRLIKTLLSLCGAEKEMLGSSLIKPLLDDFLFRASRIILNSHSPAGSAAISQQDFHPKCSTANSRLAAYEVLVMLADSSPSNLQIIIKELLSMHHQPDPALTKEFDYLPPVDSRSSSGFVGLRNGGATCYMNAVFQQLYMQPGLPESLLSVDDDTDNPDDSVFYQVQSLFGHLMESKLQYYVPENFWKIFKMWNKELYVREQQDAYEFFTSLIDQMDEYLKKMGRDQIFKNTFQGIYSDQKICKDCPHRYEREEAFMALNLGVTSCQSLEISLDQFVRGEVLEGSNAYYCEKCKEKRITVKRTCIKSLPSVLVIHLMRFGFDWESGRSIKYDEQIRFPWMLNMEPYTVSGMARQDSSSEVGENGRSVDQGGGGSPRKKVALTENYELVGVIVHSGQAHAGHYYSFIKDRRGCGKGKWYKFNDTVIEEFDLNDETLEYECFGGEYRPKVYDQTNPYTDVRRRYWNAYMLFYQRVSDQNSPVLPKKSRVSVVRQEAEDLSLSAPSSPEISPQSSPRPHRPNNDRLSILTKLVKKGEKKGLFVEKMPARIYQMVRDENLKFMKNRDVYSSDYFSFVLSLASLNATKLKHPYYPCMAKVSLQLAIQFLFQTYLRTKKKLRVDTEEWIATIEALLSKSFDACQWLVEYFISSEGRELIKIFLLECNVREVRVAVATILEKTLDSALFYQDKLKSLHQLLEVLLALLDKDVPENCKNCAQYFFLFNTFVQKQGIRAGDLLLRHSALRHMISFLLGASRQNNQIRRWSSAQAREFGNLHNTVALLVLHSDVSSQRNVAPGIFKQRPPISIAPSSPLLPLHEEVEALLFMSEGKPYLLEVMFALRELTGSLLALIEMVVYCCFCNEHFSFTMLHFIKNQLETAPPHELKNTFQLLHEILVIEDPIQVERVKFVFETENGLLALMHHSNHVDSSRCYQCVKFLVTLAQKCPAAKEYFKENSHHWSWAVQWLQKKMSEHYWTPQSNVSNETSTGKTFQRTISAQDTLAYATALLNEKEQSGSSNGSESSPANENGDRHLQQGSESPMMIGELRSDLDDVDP
Method in brief: as §1

USP25 = molecular target: T2, USP25 (UniProt Q9UHP3)
T2 sequence (whole entry): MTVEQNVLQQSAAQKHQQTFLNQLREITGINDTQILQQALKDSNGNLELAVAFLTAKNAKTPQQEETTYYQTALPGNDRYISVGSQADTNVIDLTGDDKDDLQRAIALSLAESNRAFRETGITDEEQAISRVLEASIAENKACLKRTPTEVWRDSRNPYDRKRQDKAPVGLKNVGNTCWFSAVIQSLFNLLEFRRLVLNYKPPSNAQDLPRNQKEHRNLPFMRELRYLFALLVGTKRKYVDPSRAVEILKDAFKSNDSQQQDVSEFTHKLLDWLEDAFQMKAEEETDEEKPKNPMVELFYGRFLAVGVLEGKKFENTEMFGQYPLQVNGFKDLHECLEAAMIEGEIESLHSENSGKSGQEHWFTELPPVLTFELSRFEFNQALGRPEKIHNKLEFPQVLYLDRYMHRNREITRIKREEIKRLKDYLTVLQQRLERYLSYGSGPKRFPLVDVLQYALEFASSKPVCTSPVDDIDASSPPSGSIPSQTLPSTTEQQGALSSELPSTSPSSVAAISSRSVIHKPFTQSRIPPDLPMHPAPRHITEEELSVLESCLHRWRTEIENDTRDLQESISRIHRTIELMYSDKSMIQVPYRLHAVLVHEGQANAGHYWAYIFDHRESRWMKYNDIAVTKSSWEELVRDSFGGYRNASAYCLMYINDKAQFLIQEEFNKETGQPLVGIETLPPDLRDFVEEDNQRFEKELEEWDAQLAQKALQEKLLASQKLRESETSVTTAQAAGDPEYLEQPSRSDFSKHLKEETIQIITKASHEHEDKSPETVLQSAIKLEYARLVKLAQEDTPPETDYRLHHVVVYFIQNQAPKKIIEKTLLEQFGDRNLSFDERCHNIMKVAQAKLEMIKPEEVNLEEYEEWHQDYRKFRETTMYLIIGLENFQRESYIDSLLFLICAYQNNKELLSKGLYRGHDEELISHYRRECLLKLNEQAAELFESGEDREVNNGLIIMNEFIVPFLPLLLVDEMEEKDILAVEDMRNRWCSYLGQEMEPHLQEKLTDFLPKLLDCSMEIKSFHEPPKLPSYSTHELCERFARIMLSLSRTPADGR
Method in brief: as §1

USP28 = molecular target: T3, USP28 (UniProt Q96RU2)
T3 sequence (whole entry): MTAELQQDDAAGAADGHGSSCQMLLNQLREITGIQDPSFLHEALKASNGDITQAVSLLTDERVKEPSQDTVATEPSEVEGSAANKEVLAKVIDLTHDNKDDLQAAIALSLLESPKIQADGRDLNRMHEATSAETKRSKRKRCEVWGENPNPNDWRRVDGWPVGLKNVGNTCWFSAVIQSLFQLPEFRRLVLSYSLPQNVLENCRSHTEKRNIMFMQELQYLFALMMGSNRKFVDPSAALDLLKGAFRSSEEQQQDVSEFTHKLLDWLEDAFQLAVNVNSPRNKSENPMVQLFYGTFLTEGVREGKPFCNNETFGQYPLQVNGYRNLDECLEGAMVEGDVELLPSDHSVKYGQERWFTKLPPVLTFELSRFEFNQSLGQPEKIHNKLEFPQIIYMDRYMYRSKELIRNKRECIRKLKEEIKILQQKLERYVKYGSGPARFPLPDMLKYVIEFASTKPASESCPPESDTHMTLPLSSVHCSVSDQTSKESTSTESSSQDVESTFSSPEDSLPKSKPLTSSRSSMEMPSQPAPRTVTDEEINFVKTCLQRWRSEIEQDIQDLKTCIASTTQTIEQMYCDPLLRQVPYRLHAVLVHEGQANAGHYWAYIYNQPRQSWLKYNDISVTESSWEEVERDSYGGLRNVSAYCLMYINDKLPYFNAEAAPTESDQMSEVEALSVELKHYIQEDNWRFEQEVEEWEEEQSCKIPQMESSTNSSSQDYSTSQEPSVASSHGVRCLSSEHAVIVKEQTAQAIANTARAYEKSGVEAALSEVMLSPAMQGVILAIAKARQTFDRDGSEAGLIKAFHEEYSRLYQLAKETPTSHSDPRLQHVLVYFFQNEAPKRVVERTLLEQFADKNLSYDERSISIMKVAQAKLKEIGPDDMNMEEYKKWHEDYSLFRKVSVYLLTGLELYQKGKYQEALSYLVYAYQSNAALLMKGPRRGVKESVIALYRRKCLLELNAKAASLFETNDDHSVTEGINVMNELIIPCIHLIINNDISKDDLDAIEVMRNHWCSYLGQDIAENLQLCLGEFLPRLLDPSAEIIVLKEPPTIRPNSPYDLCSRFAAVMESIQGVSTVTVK
Method in brief: as §1

Measured: log2 ratio of Biotin-Ahx-Ub-VS probe labelling

O=C(CCl)NC1CCS(=O)(=O)c2ccccc21 (centres undefined)
inactive: USP19 -0.237 | USP24 -0.183 | USP25 -0.461 | USP28 -0.943
